Shown are actives, neighbours in structure and some others; about 3.2% of the full set was active somewhere.
TRb SRC2 PPI: disrupts binding of human TR beta to SRC2 | TRbeta-SRC2 peptide binding, fluorescence polarization; receptor liganded with 1 µM T3 | 280,000 tested, 0.065% active | Potency, µM (top dose mostly 106 µM), for the others: top-dose activity change, negative = inhibition, most hits filed as inhibitors | P10828;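 also: plate controls were bound peptide for no effect and peptide without receptor for full effect; nearly all actives have a fitted effect of over 50% in size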
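TRb LBD 0.6 uM + Texas Red SRC2 peptide 20 nM, 1 uM T3, Tris buffer w/ 5% DMSO; compound pinned, 5 h RT; FP read ex 555/em 632; normalized to unbound and bound controls.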
Tau fibril ThT: tau fibrillization inhibition (ThT binding) | 270,000 tested, 2.1% active | P10636 | Potency, µM (doses to about 57.4 µM), without a hit: at the top dose activity, negative = inhibition, hits mostly inhibitors | AID 1460 | recombinant tau K18 P301L, heparin-induced fibrillization, ThT fluorescence; also: nearly all actives have a fitted effect of over 55% in size
Target sequence (P10636 561-689 P618L limits assumed): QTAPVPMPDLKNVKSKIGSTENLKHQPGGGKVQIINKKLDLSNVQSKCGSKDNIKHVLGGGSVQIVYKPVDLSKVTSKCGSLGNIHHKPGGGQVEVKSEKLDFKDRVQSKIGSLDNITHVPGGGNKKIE
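Tau K18 P301L fragment (15 uM unlabeled plus 0.24 uM Alexa 594-labeled) in 100 mM sodium acetate pH 7 with compound, fibrillization induced by 20 uM heparin for 6 hr at 37 C. Thioflavin T (30 uM) added, fluorescence read after 1 hr (ex 450, em 510 nm).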
Tau fluor counter: counter-screen for tau fibril formation inhibitors. Potency, µM (series often up to 57.7 µM), for the others: top-dose activity change, negative = decrease. tau K18 P301L (four-repeat tau fragment) Alexa594 fluorescence, heparin fibrillization. 280,000 tested, 0.93% active; also: nearly all actives have a fitted effect of over 55% in size
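Human K18 P301L tau (15 uM unlabeled plus 0.24 uM Alexa 594-labeled, final) in 100 mM sodium acetate pH 7 was mixed with compound and 20 uM heparin and incubated 6 hr at 37 C.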
GoLoco inh red: inhibitors of human Gai1-RGS12 GoLoco interaction (red fluorophore) | P63096 | Gai1:RGS12 GoLoco peptide FP, rhodamine, 10 min | Potency, µM (doses to about 61.6 µM), for inactives: at the highest dose activity, negative = inhibition, most hits filed as inhibitors | 230,000 tested, 0.44% active; active = well fitted inhibition curve with a large enough effect, not every such curve was filed as active; inactive = no such curve, though single readings can be large or run the other way; also: nearly all actives have a fitted effect of over 30% in size
Target sequence (P63096 whole entry, looked up): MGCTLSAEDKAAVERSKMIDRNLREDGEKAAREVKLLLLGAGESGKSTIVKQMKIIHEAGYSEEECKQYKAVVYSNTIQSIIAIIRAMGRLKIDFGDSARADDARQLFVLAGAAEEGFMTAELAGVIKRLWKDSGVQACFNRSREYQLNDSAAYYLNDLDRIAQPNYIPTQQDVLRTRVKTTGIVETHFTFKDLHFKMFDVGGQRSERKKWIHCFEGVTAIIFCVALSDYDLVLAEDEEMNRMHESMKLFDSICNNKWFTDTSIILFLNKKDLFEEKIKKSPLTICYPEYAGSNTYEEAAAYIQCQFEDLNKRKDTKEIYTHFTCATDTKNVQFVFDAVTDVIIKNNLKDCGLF
Tau fibril FP: blocks human tau fibril formation measured by polarization; P10636; K18 P301L tau heparin fibrillization, Alexa594 FP, 6 h; Potency, µM (titrated, usually from 57.7 µM), without a hit: at the highest dose activity, negative = inhibition, most hits filed as inhibitors; 280,000 tested, 0.39% active; also: nearly all actives have a fitted effect of over 55% in size
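K18 P301L tau (15 uM unlabeled/0.24 uM Alexa 594-labeled, final) + compound + heparin 20 uM final; 100 mM NaOAc pH 7; 6 hr 37 C; ThT 30 uM final added, 1 hr RT; FP ex 555/em 632 nm.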
TexasRed fluor: alters Texas Red total fluorescence, flagging assay interference. 280,000 tested, 0.29% active. Potency, µM (doses to about 106 µM), inactives show top-dose fluorescence change, negative = quenching. TRb/SRC2 Texas Red total fluorescence interference; active = well fitted curve in either direction with a large enough effect; inconclusive = small, poorly fitted or top-dose-only effect
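Human TRb ligand-binding domain at 0.6 uM with 20 nM Texas Red SRC2 peptide in Tris buffer containing 1 uM T3 and 5% DMSO, incubated with compound 5 h at ambient temperature. Total fluorescence (555/632 nm) calculated as parallel + 2 × perpendicular.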
Numbers without * were called inactive; u = inconclusive; x = not tested or not shown; ! = not confirmed by another sample; [ ] = another dose, or the depositor's remark. Unless noted, calls follow the shape of the dose curve; as a rule, active = well fitted curve in the direction sought with a large enough effect; inconclusive = small, poorly fitted or top-dose-only effect, or another doubt; inactive = no such curve, though single readings can be large; an effect the other way counts as inactive or inconclusive. Unless noted, % is scaled to controls: 0 for no effect and ±100 for the full control effect; potency is read from the fitted curve at half-maximal effect.

SMILES	TRb SRC2 PPI	Tau fibril ThT	Tau fluor counter	GoLoco inh red	Tau fibril FP	TexasRed fluor
COc1ccc(Nc2nc(-c3c(C)nc4ncccn34)cs2)cc1	-6%	8.9µM*	u	-1%	-2%	-3%
N#Cc1cccc(-n2nnnc2-c2ccc3c(c2)OCO3)c1	-1%	-6%	-5%	-1%	1%	-1%
CC#CCN1c2ccccc2[C@]23C[C@@H](C(=O)OC)N(S(=O)(=O)c4c(C)noc4C)C2=NC(C(=O)OC)=C(C(=O)OC)[C@H]13	5%[11.2 µM]	u	4%[11.6 µM]	4%[14.2 µM]	1%[11.6 µM]	0%[11.2 µM]
COc1ccc2nc3sc(C(=O)NCc4cccs4)c(N)c3cc2c1	-2%	16µM*	u	-15%	-1%	-16%
CC(C)(C)OC(=O)N1CCCC1C(=O)NC1COC2CC(n3cc(F)c(=O)[nH]c3=O)OC12 (stereo unspecified)	3%	x	x	x	x	1%
Cc1cc(SCC(=O)c2ccc(O)c(O)c2)nc2ccccc12	2%	u	28µM*[quencher]	10%	-6%	-2%
COc1ccc2[nH]cc(CCNC(=O)Nc3c(C)cccc3C)c2c1	0%	-11%	-18%	x	8%	-3%
Cc1ccc(N=Nc2c(N)nn(-c3ccccc3)c2N)cc1	1%	4.5µM*	u	12%	-6%	-2%
CCNc1ncc2nc(-c3cc(F)cc(F)c3)c(=O)n(C)c2n1	x	x	x	19%	x	x
O=C(NNc1ccccc1[N+](=O)[O-])Nc1ccc(Cl)c(Cl)c1	-1%	16µM*	16µM*[quencher]	18%	u	-3%
CCCN(C(=O)Cn1cnc2onc(-c3ccc(F)cc3)c2c1=O)c1cccc(Cl)c1	-16%	6%	-11%	x	-14%	178µM*[quencher]
COc1ccc(NC(=O)C(=O)NCC(c2cccnc2)N2CCc3ccccc3C2)cc1 (stereo unspecified)	-7%	14µM*	u	x	u	-39%
CC(=O)Nc1sc(NC(=O)c2ccccc2)nc1-c1cccs1	-2%	u	-12%	-2%	-1%	-4%
CCn1c(O)c(C=C2N=c3ccccc3=N2)sc1=S	-7%	-17%	-12%	19%	1%	1%
CC1=Nc2ccccc2/C1=C/c1sc(=S)n(-c2cccc(C(=O)O)c2)c1O	0%	3.5µM*	u	48%	12%	-7%
CO[C@@H](C(C)C)[C@@H](C)[C@@H]1OC(=O)C[C@@H]1O	-19%[11.2 µM]	-10%[11.5 µM]	-9%[11.6 µM]	x	0%[11.6 µM]	u
O=S(=O)(Oc1ccc(Cl)cc1)c1ccccc1	5%	x	x	x	x	0%
Cc1ccc(/C=C2\SC(=S)N(C3CCS(=O)(=O)C3)C2=O)cc1 (stereo unspecified)	-6%	u	-16%	2%	u	0%
O=C(Nc1ccc(Cl)cc1)Nc1ccc(N2CCOCC2)cc1	-1%	u	u	4%	14%	-2%
CC[C@@H]1C(c2ccccc2)=NN(c2ccc(Br)cc2)[C@H]1C(=O)N1CCOC1=O	9%	u	7.9µM*[quencher]	8%	11%[81.3 µM]	4%
CCn1c(N)c(C(=O)NCC2CCCO2)sc1=S (stereo unspecified)	1%	35µM*	-16%	-34%	u	-2%
CCCCn1c(O)c(/C=C/C=C/C=Nc2ccccc2)sc1=S	19%	3.2µM*	-26%	77%	u	16%
CNc1ccc(Br)cc(C(=O)/C=C/c2cc(OC)ccc2OC)c1=O	-18%	10µM*	u	32%	u	2%
CC1(C)OC[C@@H]2O[C@@]3(C(=O)O)OC(C)(C)O[C@H]3[C@@H]2O1	2%[201 µM]	x	x	x	x	5%[201 µM]
